SMILES strings stand for the structures.

This assay concerns SUM149. Put plainly: percent difference in area under dose-response curve of relative cell number, RPMI vs HPLM; higher = drug relatively more effective in HPLM than RPMI (negative = less effective in HPLM). As to conditions: treatment time: 72 h; dose range: 10-point, 1 nM to 20 µM; media compared: RPMI vs HPLM.
With `Nc1ccc(-c2ccc3ncc4ccc(=O)n(-c5cccc(C(F)(F)F)c5)c4c3c2)cn1` [Torin_2], the “percent difference in area under dose-response curve” value (“percent difference in area” below) was -2.02%.

For `COc1cc(F)c(F)c(Nc2ccc(I)cc2F)c1NS(=O)(=O)C1(C[C@H](O)CO)CC1` [Refametinib], the “percent difference in area” value was -9.94%.

Consider `CCOC(=O)c1cnc2ccc(-c3cncc(NS(=O)(=O)c4ccccc4)c3)cn12`, for which the “percent difference in area” value was -8.07%.

In the case of `Nc1ccn([C@@H]2C=C(CO)[C@@H](O)[C@H]2O)c(=O)n1` [Cyclopentenyl_cytosine], the “percent difference in area” value worked out at 2.58%.

For the molecule `CCOc1cc2ncc(C#N)c(Nc3ccc(F)c(Cl)c3)c2cc1NC(=O)/C=C/CN(C)C` [Pelitinib], the “percent difference in area” value is 4.27%.

Regarding `CCNC(=O)c1noc(-c2cc(C(C)C)c(O)cc2O)c1-c1ccc(CN2CCOCC2)cc1`, the “percent difference in area” value was -30%.

As to `CN1CCN(c2ccc3nc(-c4c(N)c5c(F)cccc5[nH]c4=O)[nH]c3c2)CC1` [Dovitinib], the “percent difference in area” value was -0.391%.

With `Cc1ccc(C(=O)N(CCCN)[C@@H](c2oc3cc(Cl)ccc3c(=O)c2Cc2ccccc2)C(C)C)cc1`, the “percent difference in area” value was -42.1%.

Turning to `NC(=O)c1[nH]nc([C@@H]2O[C@H](CO)[C@@H](O)[C@H]2O)c1O` [Pyrazofurin], the “percent difference in area” value stood at 5.89%.

Consider `COc1cc2c(Oc3ccc4[nH]c(C)cc4c3F)ncnc2cc1OCCCN1CCCC1` [Cediranib], for which the “percent difference in area” value came out at 1%.

As for `Nc1ccccc1NC(=O)c1ccc(CNc2nccc(-c3cccnc3)n2)cc1` [Mocetinostat], the “percent difference in area” value turned out to be 0.546%.

For the molecule `CC(=O)Nc1cccc(-n2c(=O)n(C3CC3)c(=O)c3c(Nc4ccc(I)cc4F)n(C)c(=O)c(C)c32)c1`, the “percent difference in area” value was -18.1%.

Turning to `CN(C)/N=N/c1[nH]cnc1C(N)=O` [Dacarbazine], the “percent difference in area” value was -9.4%.

The record behind these values is the supplement of paper PMC11383364.
